This passage reports Potency and outcome results from PubChem BioAssay (Tox21).

Structures are written as SMILES. Several values for one entry are separate records, joined by “and”; a condition that tells them apart may be missing. Identical values can stand only once. Inconclusive results are not listed. More than one record can exist for a structure, and the calls need not agree. Activity calls are given as the source filed them. Unless noted, calls follow the shape of the dose curve; as a rule, active = well fitted curve in the direction sought with a large enough effect in the repeat runs; inconclusive = weak or mixed curves; inactive = no such curve, though single readings can be large; an effect the other way counts as inactive or inconclusive.

The nature of test [1]: qHTS RealTime-Glo MT Cell Viability Assay in HEK293 cells - 0 hour (AID 1224880). Also: top concentration of the series differs between compounds; nearly all actives have a fitted effect of over 45% in size. In outline:
(§1)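 Luminescence readout at each listed time point; HEK293, 600 cells/well, RealTime-Glo MT reagent added with cells; compounds pinned (23 nL in DMSO) after 5 h at 37 C; continuous culture at 37 C.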

Test [2] is described as follows: A CellTox Green Cytotoxicity Assay to monitor cytotoxicity in HEK293 cells - 32 hour (AID 1224881). Also: nearly all actives have a fitted effect of over 40% in size. The essentials: (§2)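 Read-out: fluorescence of a cell-impermeant cyanine dye staining DNA of dead cells, proportional to cytotoxicity. HEK293, 600 cells/well with reagent, compound (23 nL DMSO) added after 5 h; reads at 0, 8, 16, 24, 32, 40 h.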
Test [3] in a line: A CellTox Green Cytotoxicity Assay to monitor cytotoxicity in HepG2 cells - 0 hour (AID 1224882). Also: nearly all actives have a fitted effect of over 35% in size. In outline:
(§3)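 HepG2, 600 cells/well premixed w/ CellTox Green; 5 h settle, 37 C/5% CO2; pintool cpd add (DMSO); 37 C, 40 h; fluorescence read at 0, 8, 16, 24, 32, 40 h.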

Test [4] can be described thus: A CellTox Green Cytotoxicity Assay to monitor cytotoxicity in HepG2 cells - 32 hour (AID 1224883). Also: nearly all actives have a fitted effect of over 50% in size. Also: potency is read from the fitted curve at half-maximal effect. The essentials: as §3
A short description of test [5]: A CellTox Green Cytotoxicity Assay to monitor cytotoxicity in HEK293 cells - 8 hour (AID 1224884). Also: nearly all actives have a fitted effect of over 35% in size. In outline: as §2
The nature of test [6]: qHTS RealTime-Glo MT Cell Viability Assay in HepG2 cells - 16 hour (AID 1224885). Also: nearly all actives have a fitted effect of over 50% in size. In outline: (§4)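 Cell number in HepG2 cultures estimated from NanoLuc luminescence generated by metabolic reduction of a prosubstrate by living cells. The homogeneous, nonlytic format allowed repeated reads at 0, 8, 16, 24, 32 and 40 h of compound exposure.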
A general note: In qHTS, concentration-response curves come from the screen itself.

Test [7] can be described thus: qHTS RealTime-Glo MT Cell Viability Assay in HEK293 cells - 24 hour (AID 1224886). Also: nearly all actives have a fitted effect of over 50% in size. Also: potency is read from the fitted curve at half-maximal effect. The essentials:
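Homogeneous bioluminescent viability format in HEK293 cells (600 cells/well). Following 5 h at 37 C/5% CO2, 23 nL compound was pintooled; the signal was measured repeatedly during 40 h incubation.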

Test [8] is described as follows: qHTS RealTime-Glo MT Cell Viability Assay in HEK293 cells - 8 hour (AID 1224887). Also: top concentration of the series differs between compounds; nearly all actives have a fitted effect of over 50% in size. The essentials: as §1
A short description of test [9]: A CellTox Green Cytotoxicity Assay to monitor cytotoxicity in HEK293 cells - 16 hour (AID 1224888). Also: nearly all actives have a fitted effect of over 35% in size. In outline: as §2
Test [10] is described as follows: qHTS RealTime-Glo MT Cell Viability Assay in HepG2 cells - 0 hour (AID 1224889). Also: nearly all actives have a fitted effect of over 50% in size. The essentials:
as §4

Test [11] can be described thus: A CellTox Green Cytotoxicity Assay to monitor cytotoxicity in HepG2 cells - 8 hour (AID 1224890). Also: nearly all actives have a fitted effect of over 45% in size. The essentials: as §3
A short description of test [12]: qHTS assay to identify small molecule antagonists of the estrogen receptor alpha (ER-alpha) signaling pathway using the BG1 cell line in the presence of 0.1 nM 17-beta-estradiol - cell viability counter screen (AID 1259241). Also: nearly all actives have a fitted effect of over 40% in size. In outline:
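VM7Luc4E2 cells (endogenous ER-alpha, 4×ERE-luciferase), hormone-starved 5 days in charcoal-stripped FBS, were treated with compounds plus 0.1 nM 17beta-estradiol for 22 hr at 37C; viability read in same wells as CellTiter-Fluor live-cell protease fluorescence.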

A short description of test [13]: qHTS assay to identify small molecule antagonists of the androgen receptor (AR) signaling pathway using the MDA cell line in the presence of 0.5 nM R1881 - cell viability counter screen (AID 1259242). Also: nearly all actives have a fitted effect of over 45% in size. In outline: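 Live-cell protease fluorescence, CellTiter-Fluor, 30 min at 37C. Cells: MDA-kb2, 3,000/well, preincubated 5 hr. Compounds plus 0.5 nM R1881 final, 16 hr, 37C, 0% CO2.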

Test [14] concerns the target Androgen receptor (Homo sapiens) (UniProt P10275). The test can be described thus: qHTS assay to identify small molecule antagonists of the androgen receptor (AR) signaling pathway using the MDA cell line in the presence of 0.5 nM R1881 (AID 1259243). Also: nearly all actives have a fitted effect of over 50% in size. Also: potency is read from the fitted curve at half-maximal effect. The essentials:
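MDA-kb2, MMTV-luc (AR/GR elements); 3,000 cells/well; cpd + 0.5 nM R1881 final; 16 hr 37C, 0% CO2; ONE-Glo 30 min RT; luminescence.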

The target in test [15] is Estrogen receptor (Homo sapiens) (UniProt P03372). The test can be described thus: qHTS assay to identify small molecule antagonists of the estrogen receptor alpha (ER-alpha) signaling pathway using the BG1 cell line in the presence of 0.1 nM 17-beta-estradiol (AID 1259244). Also: nearly all actives have a fitted effect of over 50% in size. Also: potency is read from the fitted curve at half-maximal effect. In outline: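 Luminescence after ONE-Glo (30 min, room temperature) measured ERE-luciferase activity in VM7Luc4E2 cells treated 22 h with compound and 0.1 nM final 17beta-estradiol as stimulator.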

Test [16] is described as follows: qHTS assay to identify small molecule phospholipidosis (PLD) inducers (AID 1259344; active = well fitted curve in the direction sought with a large enough effect; an effect the other way counts as inactive or inconclusive). The essentials: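 Accumulated phospholipid, stained red by LipidTOX during 24 h compound treatment of HepG2 cells at 37 C, is quantified from images as pit number and intensity, normalised per cell using Hoechst-stained nuclei.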
A short description of test [17]: qHTS assay to identify small molecule HDAC inhibitors (AID 1259364). Also: potency is read from the fitted curve at half-maximal effect.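 Also: wild-type HCT-116 cells with endogenous class I/II HDAC activity; nearly all actives have a fitted effect of over 45% in size.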 The essentials: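 HCT-116 (wild type), 1,500 cells/well, overnight; compound 2 hr 37C 5% CO2; HDAC-Glo I/II reagent 30 min RT; luminescence readout.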
Test [18] can be described thus: qHTS assay to identify small molecule HDAC inhibitors - cell viability counter screen (AID 1259365). The essentials: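 Wild-type HCT-116 cells were seeded at 1,500 per well, incubated overnight at 37 C, then exposed to compounds in DMSO for 2hr. Viability was read by CellTiter-Glo luminescence after 30min at room temperature.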
The nature of test [19]: qHTS assay to identify small molecule agonists of the sonic hedgehog signaling (Shh) pathway - cell viability counter screen (AID 1259366). Also: nearly all actives have a fitted effect of over 50% in size. The essentials: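 NIH/3T3-derived 3T3 Gli1-Luc cells (stable Gli1-responsive firefly luciferase reporter) were seeded, rested 4 hr at 37 C/5% CO2, then exposed to compounds in DMSO for 24 hr; viability was read by CellTiter-Fluor fluorescence in the same wells.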

Test [20] can be described thus: qHTS assay to identify small molecule antagonists of the sonic hedgehog signaling (Shh) pathway - cell viability counter screen (AID 1259367). Also: nearly all actives have a fitted effect of over 55% in size. Also: potency is read from the fitted curve at half-maximal effect. The essentials: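 CellTiter-Fluor signal in conditioned medium-stimulated 3T3 Gli1-Luc cells, 23 hr compound exposure, 37C.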

Sequence of Estrogen receptor (Homo sapiens) (P03372 whole entry, looked up): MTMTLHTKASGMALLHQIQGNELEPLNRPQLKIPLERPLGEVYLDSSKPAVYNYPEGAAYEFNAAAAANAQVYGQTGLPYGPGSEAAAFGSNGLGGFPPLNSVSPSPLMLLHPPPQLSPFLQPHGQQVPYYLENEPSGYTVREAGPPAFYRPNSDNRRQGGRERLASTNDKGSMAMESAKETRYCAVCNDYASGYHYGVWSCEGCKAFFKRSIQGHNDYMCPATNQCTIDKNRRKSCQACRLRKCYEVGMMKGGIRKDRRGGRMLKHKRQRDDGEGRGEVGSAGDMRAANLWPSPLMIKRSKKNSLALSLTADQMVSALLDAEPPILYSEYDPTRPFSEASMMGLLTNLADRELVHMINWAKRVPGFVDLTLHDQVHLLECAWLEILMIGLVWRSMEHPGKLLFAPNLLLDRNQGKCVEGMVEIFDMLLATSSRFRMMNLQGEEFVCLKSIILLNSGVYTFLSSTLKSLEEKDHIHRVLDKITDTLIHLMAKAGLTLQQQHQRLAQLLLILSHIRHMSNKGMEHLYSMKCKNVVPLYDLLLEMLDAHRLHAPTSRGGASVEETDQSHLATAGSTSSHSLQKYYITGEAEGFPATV
Sequence of Androgen receptor (Homo sapiens) (P10275 whole entry, looked up): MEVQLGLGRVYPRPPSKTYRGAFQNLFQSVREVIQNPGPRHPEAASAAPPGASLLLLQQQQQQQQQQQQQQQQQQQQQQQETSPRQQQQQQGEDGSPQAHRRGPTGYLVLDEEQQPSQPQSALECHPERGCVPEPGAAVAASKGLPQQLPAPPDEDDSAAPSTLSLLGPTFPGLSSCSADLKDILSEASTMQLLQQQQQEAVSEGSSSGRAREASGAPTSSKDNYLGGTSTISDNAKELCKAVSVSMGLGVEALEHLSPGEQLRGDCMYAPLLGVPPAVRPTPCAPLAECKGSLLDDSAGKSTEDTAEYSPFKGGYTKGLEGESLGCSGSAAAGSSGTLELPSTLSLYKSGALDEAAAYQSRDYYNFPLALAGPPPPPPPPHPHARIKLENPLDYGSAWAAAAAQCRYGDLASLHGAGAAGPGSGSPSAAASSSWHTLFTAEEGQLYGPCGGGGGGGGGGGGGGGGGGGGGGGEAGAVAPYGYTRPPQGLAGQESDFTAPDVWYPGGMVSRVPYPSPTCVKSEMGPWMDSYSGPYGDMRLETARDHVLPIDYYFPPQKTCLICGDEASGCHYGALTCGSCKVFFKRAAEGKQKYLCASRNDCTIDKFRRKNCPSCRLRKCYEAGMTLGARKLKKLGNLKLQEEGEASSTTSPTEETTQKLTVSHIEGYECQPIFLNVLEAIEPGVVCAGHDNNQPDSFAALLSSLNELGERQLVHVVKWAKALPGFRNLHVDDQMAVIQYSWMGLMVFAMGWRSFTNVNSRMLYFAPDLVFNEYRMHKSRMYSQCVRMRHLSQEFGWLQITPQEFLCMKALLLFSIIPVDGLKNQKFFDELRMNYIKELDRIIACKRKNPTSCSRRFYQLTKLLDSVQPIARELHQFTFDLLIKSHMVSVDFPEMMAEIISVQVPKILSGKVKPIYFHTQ

`COP(=S)(OC)Oc1cc(Cl)c(Cl)cc1Cl`: the Potency entry in [1], in test [2], in test [3], in [4], in test [5] and in test [6] was “inactive” in each case. The Potency result in test [7], in test [8], in test [9], in test [10], in test [11] and in test [12] was “inactive” in each case. The Potency result in [13], in [15], in [17], in [19] and in test [20] was “inactive” each time. For the same compound, the Potency in [14] was 54.1 µM (active) and inactive. The result in test [16] and in test [18] was inactive.
`Clc1nc(Cl)nc(Cl)n1`: the Potency entry in test [1], in test [2], in [3], in [4], in [5] and in test [6] was “inactive” throughout. For the same compound, the Potency result in [7], in [8], in test [9], in [10], in [11] and in test [12] was “inactive” in each case. Further, the Potency result in [13], in test [15], in test [19] and in [20] was “inactive” in each case. For the same compound, the outcome in [18] was inactive.
In the case of `Nc1ccc(-c2ccccc2)cc1`, the Potency result in test [1], in test [2], in test [3], in test [4], in test [5] and in test [6] was “inactive” throughout. The Potency result in test [8], in test [9], in test [10], in test [11], in [12] and in [13] was “inactive” each time. For the same compound, the Potency entry in test [15], in test [19] and in [20] was “inactive” each time. For the same compound, the Potency in [7] is 7.11 µM (active) and inactive. For the same compound, the call in test [18] was inactive.
Turning to `Nc1c(Cl)cc([N+](=O)[O-])cc1Cl`, the Potency entry in test [1], in test [2], in test [3], in test [5], in test [6] and in test [7] was “inactive” each time. For the same compound, the Potency entry in [8], in test [9], in test [10], in test [11], in test [12] and in [13] was “inactive” in each case. The Potency entry in test [19] and in [20] was “inactive” each time. Moreover, the Potency is 6.9 µM (active) and 27.3 µM (active) in test [14]; “inactive and 27.3 µM (active)” in [15]. In test [18], the compound was called inactive.
As for `CCOc1cc(Oc2ccc(C(F)(F)F)cc2Cl)ccc1[N+](=O)[O-]`, the Potency entry in test [1], in test [2], in test [3], in test [4], in test [5] and in test [6] was “inactive” throughout. Moreover, the Potency result in test [9], in test [10], in [11], in test [12], in test [13] and in [15] was “inactive” in each case. The Potency entry in [17], in test [19] and in [20] was “inactive” in each case. The outcome in test [18] was inactive.
Consider `CN(C)c1ccc(C(=O)c2ccc(N(C)C)cc2)cc1`, for which the Potency result in test [1], in [2], in [3], in [5], in test [6] and in [8] was “inactive” in each case. The Potency entry in [9], in test [10], in test [11], in [12], in test [13] and in test [19] was “inactive” in each case. In addition, the Potency in test [4] is 12.2 µM (active); in test [17] it was “inactive and 48.6 µM (active)”; in [20], “inactive and 21.7 µM (active)”. In [18], the outcome was inactive.
With `Cc1cc(C)cc(C)c1`, the Potency result in test [1], in test [2], in test [3], in test [4], in test [5] and in test [6] was “inactive” each time. The Potency result in test [7], in [8], in test [9], in [10], in [11] and in [12] was “inactive” each time. Besides, the Potency result in test [13], in [17], in [19] and in test [20] was “inactive” throughout. Further, the outcome in test [18] was inactive.
